The results in this text go back to PubChem BioAssay AID1903 (Southern Research Specialized Biocontainment Screening …, 2009).

Hit rate of the full screen: of about 310,000 compounds, about 1,200 (0.39%) were called active. Only a sample is shown. Potency and affinity values are given separately. Unmarked numbers belong to inactive results. How the calls were made is not given here.

The experiment deals with Large T antigen (Simian virus 40) (UniProt P03070). Description: SV40 large T antigen inhibitors, biochemical (AID 1903). The conditions noted are these: SV40 large T antigen ATPase/helicase inhibition assay; at 20 µM; active compounds read high.
Chain of Large T antigen (Simian virus 40) (P03070 whole entry, looked up): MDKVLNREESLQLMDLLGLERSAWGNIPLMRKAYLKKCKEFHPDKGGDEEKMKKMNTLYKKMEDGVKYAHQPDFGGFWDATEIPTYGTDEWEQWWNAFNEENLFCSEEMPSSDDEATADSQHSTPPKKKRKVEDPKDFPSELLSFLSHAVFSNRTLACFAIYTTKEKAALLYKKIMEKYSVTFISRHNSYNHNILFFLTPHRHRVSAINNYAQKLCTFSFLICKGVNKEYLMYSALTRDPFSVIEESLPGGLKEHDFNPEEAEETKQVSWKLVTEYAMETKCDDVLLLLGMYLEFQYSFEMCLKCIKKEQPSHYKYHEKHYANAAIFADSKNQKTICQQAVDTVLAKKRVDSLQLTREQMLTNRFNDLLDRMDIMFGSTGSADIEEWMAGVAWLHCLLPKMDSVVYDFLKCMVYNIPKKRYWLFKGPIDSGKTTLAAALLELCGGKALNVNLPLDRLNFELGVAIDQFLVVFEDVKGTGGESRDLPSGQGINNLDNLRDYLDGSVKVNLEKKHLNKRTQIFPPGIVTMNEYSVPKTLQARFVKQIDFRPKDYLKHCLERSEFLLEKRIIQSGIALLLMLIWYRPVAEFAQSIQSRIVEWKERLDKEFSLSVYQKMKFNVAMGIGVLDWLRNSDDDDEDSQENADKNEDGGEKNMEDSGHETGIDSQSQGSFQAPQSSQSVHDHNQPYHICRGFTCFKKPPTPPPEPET
With `CC1CCCC(C)N1C(=O)COC(=O)c1ccc2c(c1)OCO2` (centres undefined), the inhibition (in general, the change of the read-out against control, counted positive when it falls) was -2.3%.

For `Cc1ccc(S(=O)(=O)N2CCN(C(=O)COC(=O)CCOc3cc(C)ccc3C)CC2)cc1`, the inhibition is 7.19%.

As to `COc1ccccc1OCC(=O)N1CCNC1=O`, the inhibition was 12%.

Consider `O=C1NC(=S)N/C1=C/c1ccc2c(c1)OCO2`, for which the inhibition is 11.6%.

Consider `O=Cc1ccc2c(c1)CCN2Cc1ccccc1`, for which the inhibition is 3.42%.

`O=C(O)c1cc(NS(=O)(=O)c2ccc3ccccc3c2)ccc1O`: the inhibition is 25.9%.

As to `O=C(O)c1cccc(S(=O)(=O)Nc2ccc3c(c2)OCO3)c1`, the inhibition was 15.8%.

For `CC(=O)c1c(C)oc2ccc(NS(=O)(=O)c3ccc(O)c(C(=O)O)c3)cc12`, the inhibition is 20.5%.

Take `O=C(O)c1cccc(S(=O)(=O)Nc2ccc3[nH]c(=O)[nH]c3c2)c1`: the inhibition was -8.06%.

As to `C=CCN(c1ccccc1)S(=O)(=O)c1cccc(C(=O)NNC(=O)c2ccccc2O)c1`, the inhibition was 7.21%.

For `CC(C)c1nc(SCC(=O)Nc2ccc3c(c2)OCCO3)c2c(=O)n(C)c(=O)n(C)c2n1`, the inhibition was 3.08%.

For `Cc1c(NC(=O)/C(C#N)=C/c2ccc(-c3cc(Cl)ccc3Cl)o2)c(=O)n(-c2ccccc2)n1C`, the inhibition is 0.645%.

On to `C/C(=N\Nc1nc(N)cc(Cl)n1)c1ccc(F)cc1`, for which the inhibition is 1.42%.

Regarding `CSc1cccc(CNC(=O)C2CCC(=O)N(CCc3ccccn3)C2)c1` (centres undefined), the inhibition was 25.2%.

For the compound `Cc1ccc(-c2ccc(=O)n(CC(=O)NCCN3C(C)CCCC3C)n2)cc1` (centres undefined), the inhibition was 0.56%.

For the compound `COc1ccccc1N(CC(=O)NCc1ccccc1C)S(=O)(=O)c1ccc(C)cc1`, the inhibition is 2.07%.

As for `O=C1Nc2ccccc2Nc2ncccc21`, the inhibition is -0.98%.

As to `Cc1ccc2c(c1)/C(=C/c1ccco1)C(=O)N2`, the inhibition was -3.2%.

With `COc1cc(C)c2c(c1C=O)Oc1c(c(C)c(O)c3c1C(O)OC3=O)OC2=O` (centres undefined), the inhibition was 20%.

Turning to `COc1cc(C(=O)O)c2c(c1C)OC(=O)c1c(C)cc(O)c(C=O)c1O2`, the inhibition was 5.23%.

In the case of `Cc1ccccc1NC(=O)NC1(C(=O)N2CCN(C)CC2)CCCCC1`, the inhibition is 8.19%.

Take `COc1cc(OC)cc(C(=O)N/N=C/c2ccc(OC)c(COc3ccc(F)cc3)c2)c1`: the inhibition is -6.49%.

Turning to `Cc1ccc(-c2nnc(Nc3cccc(O)c3)c3ccccc23)cc1S(=O)(=O)NCCO`, the inhibition is 34.4%.

On to `CC(=O)Nc1ccc(Nc2nnc(-c3ccc(C)c(S(=O)(=O)NCCO)c3)c3ccccc23)cc1`, for which the inhibition is 10.9%.

`Cc1cnc(NCCc2ccccc2)s1`: the inhibition was 7.89%.

With `O=C(CSc1nncc2ccccc12)Nc1cccc(C(=O)O)c1`, the inhibition is 27.1%.

Regarding `CN(CC(=O)Nc1ccc(F)cc1)C(=O)COc1ccc([N+](=O)[O-])cc1Cl`, the inhibition was 0.38%.

Turning to `C[C@@H]1O[C@@H](O[C@H]2[C@H](Oc3cc(O)c4c(c3)OC(c3ccc(O)cc3)CC4=O)O[C@H](CO)[C@@H](O)[C@@H]2O)[C@H](O)[C@H](O)[C@H]1O` (some centres undefined), the inhibition was 34%.

`C[C@@H]1O[C@@H](O[C@H]2[C@H](Oc3cc(O)c4c(c3)O[C@H](c3ccc(O)cc3)CC4=O)O[C@H](CO)[C@@H](O)[C@@H]2O)[C@H](O)[C@H](O)[C@H]1O`: the inhibition is 25.7%.

For `CC(C)Oc1ccc(CN2CCCC(CO)(Cc3ccc(F)cc3)C2)cc1` (centres undefined), the inhibition is 6.25%.

Turning to `Cc1nn(-c2ccccc2)c2sc(C(=O)NCCN3CCOCC3)cc12`, the inhibition is 16.1%.

With `O=C1NN(c2cccc(Br)c2)C(=O)/C1=C\c1ccc(N2CCOCC2)cc1`, the inhibition is 8.36%.

As to `O=C1NN(c2cccc(Br)c2)C(=O)/C1=C\c1ccccc1`, the inhibition is 26.7%.

In the case of `O=C(NCc1ccccc1)C1CC(=O)N(c2ccc(OCC(=O)N3CCCC3)cc2)C1` (centres undefined), the inhibition is 5.81%.

Turning to `COc1ccccc1N(CC(=O)NCc1ccco1)S(C)(=O)=O`, the inhibition is 15.8%.

On to `CN(C)c1cc(Nc2cccc(O)c2)c([N+](=O)[O-])c2nonc12`, for which the inhibition was 16.9%.

`O=C(O)c1ccccc1Nc1cc(Cl)c2nonc2c1[N+](=O)[O-]`: the inhibition was 33.3%.

For `O=C(O)c1cccc(Nc2ccc3nonc3c2[N+](=O)[O-])c1`, the inhibition is 10.9%.

On to `O=[N+]([O-])c1c(Nc2ccccc2O)cc(Cl)c2nonc12`, for which the inhibition was 29.4%.

As to `Cc1c(Nc2cc(Cl)c3nonc3c2[N+](=O)[O-])c(=O)n(-c2ccccc2)n1C`, the inhibition was 26.5%.

Regarding `O=[N+]([O-])c1c(Nc2ccccn2)cc(Cl)c2nonc12`, the inhibition was 27.4%.

With `CN(C)c1cc(Nc2ccc(O)cc2)c([N+](=O)[O-])c2nonc12`, the inhibition is 14.7%.

For `O=C(O)c1cccc(Nc2cc(Cl)c3nonc3c2[N+](=O)[O-])c1`, the inhibition is 20.1%.

Turning to `O=C(O)c1cnc(-c2ccccc2)nc1Sc1ccc(Cl)cc1`, the inhibition is 12.4%.

Take `CCOc1ccc(C(c2nnnn2C(C)(C)C)N2CCN(C(=O)c3ccco3)CC2)cc1` (centres undefined): the inhibition is 4.34%.

Take `CC(NS(=O)(=O)c1ccc(F)cc1)C(c1cccs1)N1CCOCC1` (centres undefined): the inhibition is -5.54%.

As for `COC(=O)c1ccccc1NC(=O)CCCCCn1nnc2ccccc2c1=O`, the inhibition was 26.9%.

On to `COc1cccc(CN(C)CC(=O)NCc2ccc(F)cc2)c1OC`, for which the inhibition was -3.04%.

For `CC(=O)Oc1ccc(-c2cccc(C(=O)Oc3ccccc3)c2)cc1`, the inhibition is -7.54%.

Consider `CCN(CC)S(=O)(=O)c1ccc(NC(=O)COC(=O)CCc2cc(OC)c(OC)c(OC)c2)cc1`, for which the inhibition was 0.42%.

As to `O=[N+]([O-])c1ccccc1NCCOc1ccccc1`, the inhibition was 5.2%.

`COC(=O)c1ccccc1NC(=O)C/C(C)=N/NC(=O)CC#N`: the inhibition was 6.52%.

With `CC(C)C[C@H](NC(=O)Nc1cccc(Cl)c1)C(=O)O`, the inhibition was 10.3%.

On to `O=C(CN1CCOCC1)Nc1ccccc1Cl`, for which the inhibition was 8.91%.

Turning to `NC(=O)N/N=C/c1ccc(-c2ccc([N+](=O)[O-])cc2)o1`, the inhibition was 12.1%.

Regarding `O=C(N/N=C/c1ccc(-c2cccc([N+](=O)[O-])c2)o1)c1ccccc1O`, the inhibition was 2.92%.

As for `O=C(N/N=C/c1ccc(O)cc1O)C1CC1`, the inhibition is 33.4%.

On to `NC(N)=N/N=C/c1cc([N+](=O)[O-])ccc1O`, for which the inhibition is 9.25%.

Consider `CCCCn1c(N)c(N(CC(C)C)C(=O)C2CCN(S(=O)(=O)c3ccc(Cl)cc3)CC2)c(=O)[nH]c1=O`, for which the inhibition is 11.5%.

Regarding `O=C(NCC1CCCCC1)c1cccnc1`, the inhibition is 11.1%.

Regarding `CCCC(=O)Nc1cc2c3c(c1)CC(=O)N3CCC2`, the inhibition is 8.54%.

As for `O=C(NCCO)C(=O)Nc1cc2c3c(c1)CC(=O)N3CCC2`, the inhibition is 7.7%.

As to `Nc1ccc(Nc2ccccc2)c(Cl)c1`, the inhibition was 19.8%.

With `Cc1ccc(Nc2ccc(C(=O)O)cc2N)cc1`, the inhibition is -4.88%.

With `Cc1ccc(Nc2ccc(N)cc2S(=O)(=O)O)cc1`, the inhibition is 21.6%.

As to `Cc1cc(C)cc(Nc2ccc(C(=O)O)cc2N)c1`, the inhibition is 23.9%.

`CC(=O)c1c(NCCc2ccccc2)cc(C)oc1=O`: the inhibition was -0.81%.

With `CCC(OC(=O)c1cccs1)C(=O)NCc1ccco1` (centres undefined), the inhibition is 8.42%.

On to `Cc1c(Cl)cccc1NC(=O)NC1CCCCC1`, for which the inhibition is 2.26%.

Consider `CCc1cccc2c(C(=O)CSc3nncn3-c3ccccc3OC)c[nH]c12`, for which the inhibition is 2.74%.

As to `COc1cccc(-n2cc(C(=O)NCCCOC(C)C)c3ccccc3c2=O)c1`, the inhibition is 11.2%.

Regarding `O=C(/C=C/c1ccc(O)c(O)c1)OCCc1ccccc1`, the inhibition was 37.9%.

Take `O=C(/C=C/c1ccc(O)c(O)c1)OC(Cc1ccc(O)c(O)c1)C(=O)O` (centres undefined): the inhibition was 4.28%.

With `CN(CCCNS(=O)(=O)c1cccc2cccnc12)Cc1ccccc1`, the inhibition was -0.29%.

Turning to `O=C(Cn1c(=O)n(Cc2ccco2)c(=O)c2c3c(sc21)CCCCC3)Nc1ccccc1`, the inhibition was 51.6%.

Take `O=C(Cn1c(=O)n(Cc2ccco2)c(=O)c2c3c(sc21)CCCCC3)c1ccccc1`: the inhibition was 49.4%.

Consider `CN1C(=O)C(CC(=O)NC2CCCCC2)N(C)C1=O` (centres undefined), for which the inhibition is -7.63%.

Regarding `Cc1cccc(N=Cc2c(O)cc(C)oc2=O)c1`, the inhibition was 7.74%.

As for `CCOc1ccc(N=Cc2c(O)cc(C)oc2=O)cc1`, the inhibition was 18.6%.

For `NC(=O)CN1CCN(S(=O)(=O)c2ccc(Cl)cc2)CC1`, the inhibition was 4.21%.

Consider `COc1ccc(C2CC(=O)C=C(O)C2)cc1` (centres undefined), for which the inhibition was 6.5%.

`COc1ccc(C(C2C(=O)CC(C)(C)CC2=O)C2C(=O)CC(C)(C)CC2=O)cc1`: the inhibition was 25.9%.

As for `CC(=O)N(Cc1cccc(Br)c1)c1ccc(N2CCOCC2)c(Cl)c1`, the inhibition is 9.14%.

Turning to `Cn1c(COc2ccc3ccccc3c2)nnc1SCC(N)=O`, the inhibition was -1.72%.

Turning to `Cc1cccc(N=c2oc3cc(O)ccc3cc2C(N)=O)c1`, the inhibition is 22.6%.

`NC(=O)c1cc2ccc(O)cc2oc1=Nc1ccccc1`: the inhibition is 36.3%.

For `CN(C)/C=N/c1c(C#N)cnn1-c1ccccc1`, the inhibition was 9.99%.

For `CN(CC(=O)Nc1ccc(Cl)c(C(F)(F)F)c1)C(=O)C1CCC1`, the inhibition was 17.7%.

On to `Cc1ccc(N=Cc2sccc2C)cc1C`, for which the inhibition was 3.36%.

As for `Cc1ccsc1/C=N/N=C/c1sccc1C`, the inhibition was -8.78%.

Turning to `Cn1c(N)c(S(=O)(=O)N2CCCC2)c(=O)n(C)c1=O`, the inhibition is 8.94%.

For `CCOc1ccccc1NC(=O)C1CCN(c2ccc(S(=O)(=O)N3CCCC3)cc2)CC1`, the inhibition was 5.71%.

For the compound `NC(=O)c1cc2cc(Br)ccc2oc1=NCc1ccccc1`, the inhibition is -0.91%.

In the case of `CC(=NCc1ccccc1)C1=C(O)COC1=O`, the inhibition was 5.76%.
